# Most compounds without a hit are left out; they make up all but 32% or so of the library.
# CYP2C19 act: activators of human cytochrome P450 2C19. recombinant CYP2C19, luciferin-H EGE luminescence; active compounds read high; 0 = fully inhibited enzyme, 1 = untreated enzyme. AID 1025. P33261. 96,000 tested, under 10 active. activation factor at 5 µM;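 active means activation factor of at least 2 at 5 µM in the primary screen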;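 further: 0 = wells with 2.5 mM tranylcypromine and 1 = vehicle-only wells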
# Target sequence (P33261 whole entry, looked up): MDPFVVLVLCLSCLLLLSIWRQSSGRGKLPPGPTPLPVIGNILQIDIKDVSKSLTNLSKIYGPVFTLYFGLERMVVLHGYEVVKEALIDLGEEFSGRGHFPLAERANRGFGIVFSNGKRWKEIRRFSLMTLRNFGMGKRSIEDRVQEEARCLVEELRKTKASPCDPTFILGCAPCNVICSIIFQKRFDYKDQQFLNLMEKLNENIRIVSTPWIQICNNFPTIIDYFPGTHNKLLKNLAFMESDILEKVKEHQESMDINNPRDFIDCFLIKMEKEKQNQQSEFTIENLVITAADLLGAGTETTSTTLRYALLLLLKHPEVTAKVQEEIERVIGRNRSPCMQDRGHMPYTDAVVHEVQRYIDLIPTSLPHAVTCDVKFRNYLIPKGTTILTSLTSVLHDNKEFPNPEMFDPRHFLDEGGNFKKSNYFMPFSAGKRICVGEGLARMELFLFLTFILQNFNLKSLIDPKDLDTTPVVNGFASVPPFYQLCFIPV
# PostGolgi ctrl: growth of the yeast control strain, post-Golgi counter-screen | AID 738 | efflux-deficient yeast background strain, growth absorbance A615, 16 h | 5% of 98,000 active | inhibition, % at 10 µM
# CYP2C9 inh: blocks human cytochrome P450 2C9; inhibition, % at 5 µM; 20% of 96,000 active; AID 777; CYP2C9 Supersomes, luciferin-H conversion, luminescence;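 active means blocking of liver enzyme CYP2C9 beyond about 50% at 5 µM, limit read from the data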
# CYP2C9 act: increases human cytochrome P450 2C9 activity; AID 1024; 1.4% of 96,000 active; recombinant CYP2C9, luciferin-H conversion, luminescence; active compounds read high; factor 1 = untreated enzyme, 0 = blocked; activation factor at 5 µM;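 active means activation factor of 2 or more for CYP2C9 at a 5 µM dose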;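 further: 0 = sulfaphenazole-blocked wells and 1 = vehicle-only wells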
# PostGolgi yeast: growth inhibition of a yeast mutant, post-Golgi transport screen; post-Golgi transport phenotypic cell assay; inhibition, % at 10 µM; 0.9% of 98,000 active; AID 739;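 further: yeast cells grown in 1536-well plates; yeast grown about 18 h at 30C before absorbance read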
# CYP2C19 inhib: blocks human cytochrome P450 2C19 | inhibition, % at 5 µM | CYP2C19 Supersomes, luciferin-H EGE luminescence, 30 min | AID 778 | 21% of 96,000 active;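 active means CYP2C19 inhibition above a set limit at 5 µM in the primary screen, cut at about 50% in these data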;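 further: plate controls were negative control wells for no effect and 2.5 mM tranylcypromine positive control for full effect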
# Starred values were filed as active, the others as inactive; · = no result shown. Unless noted, no stated cut-off is given here; in the data, active means inhibition above about 30%; inactive means the rest.
SMILES,CYP2C19 act,PostGolgi ctrl,CYP2C9 inh,CYP2C9 act,PostGolgi yeast,CYP2C19 inhib
Cc1ccc(C)c2[nH]c(=O)c(CCNC(=O)C(C)C)cc12,1.1,·,-13,1.1,·,-14
CC(C)COC(=O)c1ccc2c(c1O)C(=O)c1ccccc1C2=O,1.4,23,36,0.6,104*,-36
Cc1ccc2oc3nc(C)c(C(=O)O)cc3c(=O)c2c1,0.4,9,31,0.7,5,60*
COc1ccc(S(=O)(=O)NCc2ccco2)c2ccccc12,0.5,34*,-104,2*,4,47
Fc1cccc2sc(N3CCCCC3)nc12,0.4,3,8,0.9,13,60*
Cc1c(-c2ccccc2)oc2nc3c(c(=O)n(C)c(=O)n3C)n12,0.9,·,4,1,·,5
O=C1CC(=O)N(c2ccccc2)c2ccccc21,1,-1,-24,1.2,-3,0
CCn1c(SCC(=O)Nc2ccc3c(c2)c2ccccc2n3CC)nnc1-c1ccco1,0.2,23,28,0.7,-7,85*
O=C(COc1ccc(Cl)cc1)Nc1ccccc1C(=O)NCc1ccco1,0.9,15,21,0.8,11,9
O=C(/C=C\Nc1ccccn1)c1ccc(Cl)cc1,0.8,16,-24,1.2,2,24
CC(C)NC(=O)Nc1cccs1,·,9,·,·,1,·
Cc1cc(SCC(=O)N/N=C/c2ccc(O)cc2O)c(C)cc1Br,1.1,20,33,0.7,-1,-9
Cc1cccc(NC(=S)N2CCC(c3nc4ccccc4o3)CC2)c1C,0.8,5,18,0.8,5,25
COC(=O)c1c(NC(=O)C2CC2)sc2c1CCCC2,0.9,35*,29,0.7,-7,11
OCCN1CCN(CCOc2cccc(Cl)c2)CC1,1.1,13,-13,1.1,27,-12
NC(=O)c1ccc(NS(=O)(=O)c2ccccc2F)cc1,1,0,13,0.9,-5,0
Cc1cc(C(=O)N2CCN(S(C)(=O)=O)CC2)cs1,0.4,-1,2,1,5,56*
COc1cc(S(=O)(=O)N(Cc2cccs2)CC2CCCO2)ccc1-n1cnnn1 (stereo unspecified),0.5,12,31,0.7,20,47
COc1ccc(NC(=S)NCCc2c[nH]c3ccc(OC)cc23)c(OC)c1,0.3,9,62*,0.4,-4,71*
C=C(C)CSc1nnc([C@@H]2CCCN2C(=O)OC(C)(C)C)o1,0.5,0,-1,1,7,47
CCC(C)NC(=O)C1c2ccccc2C(=O)N(c2ccc(OC)cc2)C1c1ccc(OC)cc1 (stereo unspecified),1,-1,15,0.8,1,0
O=C(CN(Cc1ccccc1)S(=O)(=O)c1ccc2c(c1)OCCO2)N/N=C/c1ccc(F)cc1,0.7,23,36,0.6,-3,30
Cc1cc(NC(=O)COC(=O)c2cc3c(s2)CCC(C)C3)no1 (stereo unspecified),0.7,-4,32,0.7,-3,28
Cc1ccccc1Nc1nc(N)nc(CSc2nc3ccccc3c(=O)n2CCCO)n1,0.1,5,99*,0,-6,90*
O=C1CC(c2ccco2)Cc2nc(Nc3ccc(F)cc3)ncc21 (stereo unspecified),0.4,6,59*,0.4,3,56*
SMILES,CYP2C19 act,PostGolgi ctrl,CYP2C9 inh,CYP2C9 act,PostGolgi yeast,CYP2C19 inhib
CCN(CC)C(=O)CCCOc1ccc(Cl)cc1Cl,0,23,21,0.8,-6,97*
COc1cc2c(cc1OC)C1(Nc3c-2c(Cc2ccccc2)nn3-c2ccccc2)C(=O)Nc2ccccc21 (stereo unspecified),1,9,41,0.6,3,0
COc1ccccc1-c1nnc(SCc2nc3ccccc3[nH]2)n1C,0.2,2,12,0.9,-11,80*
Cc1ccc(S(=O)(=O)N2CCN(C(=O)c3c(C)nn(-c4ccccc4)c3Cl)CC2)cc1,0.8,20,50*,0.5,10,17
O=C(NCCC1=CCCCC1)C1CCCN(S(=O)(=O)c2cccnc2)C1 (stereo unspecified),0.4,-2,54*,0.5,-1,58*
Cc1c(NC(=O)c2cccc(NC(=O)c3ccco3)c2)cccc1C(=O)O,1,13,-15,1.2,11,-2
CN(Cc1ccccc1)C(=O)c1cccc(NC(=O)c2ccco2)c1,0.6,19,-212,3.1*,0,38

# Screening results from PubChem.
